{"source": "PubChem BioAssay AID720690", "about": "(Broad Institute, 2013)", "note": "Measured potencies and affinities stand elsewhere. The source made the active and inactive calls.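 How the source made its calls: active means every repeat run showing a signal drop whose fitted half-maximal concentration is at most twice the top tested concentration; inconclusive means repeat runs disagree, or flat partial drop, or poor fit; inactive means the rest.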"}
{"assay": "general mammalian cell viability loss – activator set, cherry-pick, cytotoxicity control for miR-122 modulator project, dose response (AID 720690)", "conditions": "HEK293T viability, CellTiter-Glo luminescence, 48 h; series mostly up to 26 µM"}
{"compound": "CNC(=O)C[C@@H]1CC[C@@H]2[C@H](COc3ccc(NC(=O)Nc4cccc(C)c4)cc3C(=O)N2C)O1", "outcome": "inactive"}
{"compound": "COc1ccc(-c2ccc(C#N)c(OC(=O)c3c(Cl)cccc3Cl)n2)cc1", "outcome": "inactive"}
{"compound": "CN1C(=O)c2cc(NC(=O)c3cccc(F)c3)ccc2OC[C@@H]2O[C@H](CC(=O)O)CC[C@H]21", "outcome": "inactive"}
{"compound": "CCNC(=O)C[C@H]1CC[C@H]2[C@@H](COc3ccc(NC(=O)c4ccccc4)cc3C(=O)N2C)O1", "outcome": "inactive"}
{"compound": "COc1ccc(C(C#N)Nc2ccc(C)cc2)cc1", "note": "(stereo not given)", "outcome": "inactive"}
